Results reported in PubChem BioAssay.
Several values for one entry are separate records, joined by “and”; a condition that tells them apart may be missing. Identical values can stand only once. Activity calls are given as the source filed them.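 Rule for the calls, unless noted: active = compounds whose cell count with miR-34 switched on is under 0.7 times the count with it off; inactive = the rest.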

Assays:
[1] = P. berghei load reduction in hepatocytes – cell-based, HepG2, luciferase luminescence, HepG2 viability, primary screen (AID 624349; in the data active = parasite load remaining mostly below about 12%, no sharp cut-off; inactive = mostly above about 10%;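 note: 100% = mean of DMSO negative control wells on the same plate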); settings: P. berghei liver stage in HepG2, luciferase luminescence, concentration not given here; parasite load remaining: stronger effect = lower value; viability: measured here: HepG2 viability without parasites
[2] = viability loss with induced miR-34 in A549 – imaging, A549 dox-inducible miR-34, nuclei and caspase counts, primary screen (AID 1347080); settings: A549 miR-34 inducible, Hoechst nuclei count, 48 h
[3] = MELAS cybrid and Rieske KO viability enhancers – cell-based, MELAS cybrids, Rieske KO mouse fibroblasts, CellTiter-Glo, primary screen (AID 1508586;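 active = mean z-score across replicates of 1.96 or higher in either the MELAS or the Rieske mutant cell line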;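 note: z relative to plate mean and SD of compound and empty wells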); settings: low glucose
[4] = galactose survival enhancers in mitochondrial complex I cybrids – cell-based, galactose medium, ATP luminescence, primary screen (AID 1645843;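 active = z-score of at least 1.8 in each of two replicates, scored against plate mean and spread of sample wells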;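 note: positive z means more ATP and so rescue of galactose-driven cybrid death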); settings: complex I mutant cybrid cells, 72 h, stronger effect = higher value
[5] = compounds altering viability of human ES cells (AID 493140; call rule not given here;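 note: cells exposed to compounds for four days before counting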); settings: human embryonic stem cell survival screen; stronger effect = higher value
[6] = stronger effect = lower value, cell number ratio, induced over uninduced
[7] = measured here: relative caspase fold change +Dox/-Dox
[8] = measured here: total cells with miR-34 induction, stronger effect = lower value
[9] = measured here: total cells without miR-34 induction
[10] = MELAS cybrid survival, CellTiter-Glo 48 h, stronger effect = higher value
[11] = Rieske KO mouse fibroblast survival, CellTiter-Glo 72 h

| Compound | parasite load remaining [1] | viability [1] | fold change [2, 6] | fold change [2, 7] | cell count [2, 8] | cell count [2, 9] | z-score [3, 10] | z-score [3, 11] | z-score [4] | survival [5] |
| --- | --- | --- | --- | --- | --- | --- | --- | --- | --- | --- |
| O[C@H]1[C@H](O)[C@@H](O)[C@@H]2O[C@@H]2[C@@H]1O | 29.7% (inactive) | 72% | 0.828 (inactive) | 1.47 | 9740 | 11800 | 0.534 (inactive) | 0.1 | 0.2 (inactive) |  |
| N.N.O=C(O)CO.[Pt] | 50.4% (inactive) | 108% | 0.961 (inactive) | 1.22 | 10100 | 10500 | -0.923 (inactive) | -1.2 | 0.195 (inactive) |  |
| CS(=O)(=O)c1ccc([C@@H](O)[C@@H](COC(=O)CN)NC(=O)C(Cl)Cl)cc1 | 19.3% (inactive) | 69.5% | 0.967 (inactive) | 1.61 | 9390 | 9720 | -0.278 (inactive) | 1.38 | -1.12 (inactive) |  |
| COc1ccc(C(=O)/C(Br)=C\C(=O)O)cc1 | 25.4% (inactive) | 107% | 0.888 (inactive) | 1.39 | 9940 | 11200 | -0.188 (inactive) | -0.289 | -0.925 (inactive) |  |
| CN1C[C@H](C(=O)N[C@]2(C)O[C@@]3(O)[C@@H]4CCCN4C(=O)[C@H](Cc4ccccc4)N3C2=O)CC2c3cccc4[nH]cc(c34)C[C@H]21 (stereo partly drawn) | 81.9% (inactive) and 39.4% (inactive) | 69.3% and 96.5% | 0.973 (inactive) and 0.855 (inactive) | 1.1 and 1.21 | 7780 and 9120 | 8000 and 10700 | -0.956 (inactive) | -0.402 | 0.325 (inactive) |  |
| Cc1c(N)nc([C@H](CC(N)=O)NC[C@H](N)C(N)=O)nc1C(=O)N[C@@H](C(=O)N[C@H](C)[C@@H](O)[C@H](C)C(=O)N[C@@H](C(=O)NCCc1nc(-c2ncc(C(=O)NCCC[S+](C)C)s2)cs1)[C@@H](C)O)[C@@H](O[C@@H]1O[C@@H](CO)[C@@H](O)[C@H](O)[C@@H]1O[C@@H]1O[C@H](CO)[C@@H](O)[C@@H](OC(N)=O)[C@@H]1O)c1cnc[nH]1 | 89.5% (inactive) | 111% | 0.865 (inactive) | 1.1 | 4410 | 5100 | -1.31 (inactive) | -1.18 | -1.23 (inactive) |  |
| CC#CCC(C)[C@H](O)/C=C/[C@@H]1[C@H]2C/C(=C/CCCC(=O)O)C[C@H]2C[C@H]1O (stereo partly drawn) | 12.8% (inactive) | 77.5% | 0.876 (inactive) | 1.59 | 8850 | 10100 | -0.239 (inactive) | -0.923 | 0.275 (inactive) |  |
| CCC(=O)OCC(=O)[C@@]1(OC(=O)CC)[C@@H](C)C[C@H]2[C@@H]3CCC4=CC(=O)C=C[C@]4(C)C3(F)[C@@H](O)C[C@@]21C (stereo partly drawn) | 19.5% (inactive) | 67% | 0.837 (inactive) | 1.41 | 6650 | 7940 | 0.189 (inactive) | 1.36 | 0.155 (inactive) |  |
| CC(=O)OC1C=C2C(Cl)=C[C@@H]3[C@H](CC[C@@]4(C)[C@H]3CC[C@]4(OC(C)=O)C(C)=O)[C@@]2(C)CC1 (stereo partly drawn) | 9.03% (inactive) | 64% | 0.729 (inactive) | 1.61 | 7220 | 9910 | 0.137 (inactive) | 1.01 | 0.185 (inactive) |  |
| COC(=O)c1ccc(=O)c2nc3/c(=C/O)c(O)cc(=O)c3[nH]c12 | 91.5% (inactive) | 96.5% | 0.984 (inactive) | 1.28 | 3340 | 3400 | 0.379 (inactive) | -0.491 | -0.55 (inactive) |  |
| CC(C)NC[C@@H](O)c1ccc(O)c(O)c1 | 67.9% (inactive) | 93.2% | 1.04 (inactive) and 0.887 (inactive) | 1.51 and 1.13 | 10500 and 9200 | 10100 and 10400 | 0.464 (inactive) | -0.759 | -1.29 (inactive) |  |
| CCCCC(C)(O)C/C=C/[C@H]1[C@H](O)CC(=O)[C@@H]1CCCCCCC(=O)OC (stereo partly drawn) | 25.9% (inactive) | 64% | 1.01 (inactive) and 0.901 (inactive) | 1.23 and 1.3 | 5920 and 9930 | 5880 and 11000 | -0.242 (inactive) and 0.112 (inactive) | -0.698 and -0.238 | 0.245 (inactive) |  |
| CO[C@H]1[C@@H]([C@@]2(C)O[C@@H]2CC=C(C)C)[C@]2(CC[C@H]1OC(=O)/C=C/C=C/C=C/C=C/C(=O)O)CO2 | 21% (inactive) | 104% | 0.953 (inactive) | 1.44 | 6670 | 7000 | 0.116 (inactive) | -0.135 | -0.585 (inactive) |  |
| CNC(=C[N+](=O)[O-])NCCSCc1csc(CN(C)C)n1 |  |  | 0.834 (inactive) and 1.04 (inactive) | 1.65 and 0.659 | 8750 and 8440 | 10500 and 8100 | -0.241 (inactive) | -0.0279 | 0.825 (inactive) | 4.67 (inactive) |
| CC[C@H]1OC(=O)[C@H](C)[C@@H](O[C@H]2C[C@@](C)(OC)[C@@H](O)[C@H](C)O2)[C@H](C)[C@@H](O[C@@H]2O[C@H](C)C[C@H](N(C)C)[C@H]2O)C(C)(O)C[C@@H](C)CN(C)[C@H](C)[C@@H](O)[C@]1(C)O (stereo partly drawn) | 18.4% (inactive) | 65.5% | 0.876 (inactive) | 1.13 | 9530 | 10900 | -0.337 (inactive) and 0.0634 (inactive) | -0.912 and -0.719 | 0.015 (inactive) |  |
| Nc1nc(=O)n([C@@H]2CS[C@H](CO)O2)cc1F | 56.6% (inactive) | 160% | 0.911 (inactive) | 1.49 | 10100 | 11100 | 0.34 (inactive) and -0.461 (inactive) | -0.0583 and -0.327 | 0.88 (inactive) |  |
